Results published in PubChem BioAssay AID624330 (Southern Research Specialized Biocontainment Screening …, 2012).
Out of some 340,000 compounds screened, about 2,100 (0.62%) were called active.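 The calls were made as follows: active = first-screen hits whose inhibition reached a set limit at any dose in the follow-up dose series; inconclusive = inhibition above the set first-screen limit but never retested; inactive = the rest.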 These entries were drawn from the full list. Measured potencies and affinities stand elsewhere.

target: Rac GTPase-activating protein 1 (Homo sapiens) (UniProt Q9H0H5); test: MgcRacGAP GTPase-activating activity inhibitors, confirmation, biochemical, ADP Hunter fluorescence, primary and confirmatory (AID 624330); conditions: MgcRacGAP-stimulated Rac1 GTP hydrolysis, at 30 µM, active compounds read high, GST-tagged Rac1 F28L mutant substrate;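 also: fluorescence reports GDP produced by GAP-driven GTP hydrolysis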
Sequence (Q9H0H5 whole entry, looked up): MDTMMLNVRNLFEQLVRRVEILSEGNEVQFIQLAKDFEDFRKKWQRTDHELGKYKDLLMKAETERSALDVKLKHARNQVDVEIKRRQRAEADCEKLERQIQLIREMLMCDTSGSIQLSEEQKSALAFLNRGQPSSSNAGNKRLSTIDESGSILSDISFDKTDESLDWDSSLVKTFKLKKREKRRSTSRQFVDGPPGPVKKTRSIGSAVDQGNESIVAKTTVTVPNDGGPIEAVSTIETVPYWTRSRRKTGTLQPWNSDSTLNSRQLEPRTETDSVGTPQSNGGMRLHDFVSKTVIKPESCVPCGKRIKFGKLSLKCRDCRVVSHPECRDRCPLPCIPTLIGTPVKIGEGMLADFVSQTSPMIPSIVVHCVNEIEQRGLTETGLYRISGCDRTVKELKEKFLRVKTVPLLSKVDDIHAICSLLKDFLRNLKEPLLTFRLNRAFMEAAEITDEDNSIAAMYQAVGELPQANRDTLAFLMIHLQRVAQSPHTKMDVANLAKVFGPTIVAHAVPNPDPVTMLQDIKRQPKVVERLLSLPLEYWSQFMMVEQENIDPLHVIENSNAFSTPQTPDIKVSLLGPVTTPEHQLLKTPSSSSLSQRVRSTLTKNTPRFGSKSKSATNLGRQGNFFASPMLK

inhibition, inactive:
CC1(C)CC(=O)C(C=Nc2ccc3[nH]ncc3c2)=C(O)C1 6.45%, Cc1ccc(O)c(/C=N/NC(=O)c2[nH]ncc2Br)c1 0.98%, Oc1c(Br)cc(Br)cc1C=Nc1ccc2[nH]ncc2c1 17.9%, Brc1ccc2[nH]ncc2c1 3.94%, COc1cccc(N=Cc2ccc(O)cc2O)c1 8.51%, C=CCOc1ccc(C=Nc2ccc(OC)cc2)c(O)c1 12%, CCOC(=O)c1nc(NNC(C)=O)sc1C 0.96%, Cc1nc2nc(-c3cccs3)[nH]c2cc1Br 10.5%, Cc1cccc(NC(=O)c2nc(-c3ccccc3)n(-c3ccccc3)n2)c1C 10.4%, Cc1nnc(CN(C)C(=O)CC2C(=O)NCCN2Cc2ccccc2C)o1 (configuration not stated) -0.43%, Cc1nc(CNS(=O)(=O)c2cc(C)c(C)cc2C)cs1 10.2%, Nc1ccc(SCc2cccnc2)cc1 14%, CC(C)(C)OC(=O)N1CCN(C(=O)c2[nH]cnc2C(=O)Nc2ccc(Cl)cc2)CC1 8.41%, O=C(NCc1cccnc1)C1CCN(S(=O)(=O)c2cccs2)CC1 8.85%, CC(=O)N(C)c1ccc(NS(=O)(=O)c2cc(Cl)ccc2Cl)cc1 11.1%, CC(=O)Nc1ccc(S(=O)(=O)N[C@@H](C)C(=O)OCc2ccc(Cl)cc2)cc1 3.47%, CSc1ccc(S(=O)(=O)Nc2ccc(S(=O)(=O)Nc3ccc(C)cc3)cc2)cc1 8.03%, CN(C)c1ccc(S(=O)(=O)c2ccc(Cl)cc2)cc1 -2.71%, O=S(=O)(Nc1ccncc1)c1ccc(Cl)cc1 2.85%, CCN(c1ccc(NS(=O)(=O)c2cc(Cl)ccc2Cl)cc1)C(C)C 10.2%, Cc1ccc(S(=O)(=O)Nc2ccc(N(C)S(=O)(=O)c3ccc(C)cc3)cc2)cc1 3.88%, Cc1ccc(NC(=O)COC(=O)C(NS(=O)(=O)c2ccc(Cl)cc2)C(C)O)cc1 (configuration not stated) 4.48%, O=C(CCSc1ccc(Cl)cc1)NCc1ccccn1 14.8%, CC(=O)CC(=O)Nc1ccc(Cl)cn1 4.78%, CCOC(=O)N1CCC(N2CCN(S(=O)(=O)c3ccc([N+](=O)[O-])cc3)CC2)CC1 30.9%, COc1ccc2nc(NC(=O)CSc3cn[nH]n3)sc2c1 6.06%, Nc1ccccc1NC(=O)NC(=O)c1ccccc1 12.1%, COC(=O)Cn1cc(/C=N/NC(=O)COc2cccc3cccnc23)c2ccccc21 5.77%, Cc1cc(C(=O)Nc2sccc2C#N)c2ccccc2n1 12%, Cn1nnc(NC(=O)c2ccc(Br)o2)n1 11.1%, COCc1ccc(CN2CCC(N3CCC(C(=O)N4CCCC4)CC3)CC2)o1 1.64%, CN(CC(=O)Nc1ccc(F)cc1)C(=O)c1cccc(NS(=O)(=O)c2ccccc2)c1 5.16%, COCCNC(=O)/C(C#N)=C/c1c(N2CCN(c3ccc(OC)cc3)CC2)nc2c(C)cccn2c1=O 31.4%, COCCCNC(=O)/C(C#N)=C/c1c(N2CCN(c3ccccc3)CC2)nc2c(C)cccn2c1=O 10.4%, OCCNCc1c(OCc2ccc(Cl)cc2)ccc2ccccc12 8.81%, CCc1ccc(NC(=O)CCNC(=O)Cn2cnc3ccccc3c2=O)cc1 9.24%, COc1ccc(-n2c(C)cc(/C=C3\C(=N)N4N=C(CC(=O)N5CCOCC5)SC4=NC3=O)c2C)c(OC)c1 -2.43%, Cc1cc(-c2ccc3ccccc3c2)n2ncnc2n1 -7.09%, Cc1cc(-c2ccccc2)n2ncnc2n1 6.89%, COc1ccc(NC(=O)CCCc2ccccc2)c(OC)c1 6.75%, CNC(=O)CC1C(=O)N(Cc2ccccc2)C(=S)N1NC(=O)c1cccc(F)c1 (configuration not stated) -0.78%, COCCn1c(CN2CCc3ccccc3C2)nc2c1c(=O)n(C)c(=O)n2C 7.99%, CCCc1nc2ccccc2n1CCOc1ccccc1 3.33%, N#C/C(=C/c1cccc(O)c1)C(=O)NCc1ccc(Cl)cc1 24.4%, CCOc1cc(/C=C(\C#N)C(=O)Nc2ccccn2)ccc1O 12.8%, N#C/C(=C/c1ccc(O)cc1)C(=O)NCc1ccc(Cl)cc1 3.42%, COc1ccc(/C=N/NC(=O)C(=O)NCc2cccnc2)cc1OC -5.14%, COc1ccc(/C=C(\C#N)C(=O)NCc2cccnc2)cc1OC 0.52%, COc1cc(/C=N/NC(=O)C(=O)NCc2cccnc2)ccc1O 25.4%, CCOc1cc(/C=C(\C#N)C(=O)NCC2CCCO2)ccc1OCC(N)=O (configuration not stated) 4.74%, CCOc1ccc(/C=C(\C#N)C(=O)NCC2CCCO2)cc1OCC (configuration not stated) -2.79%, O=C(NCc1ccco1)C1CC(c2cc(C(F)(F)F)cc(C(F)(F)F)c2)=NO1 (configuration not stated) 6.53%, COc1cc2c(cc1NC(=O)CN(C)Cc1nc3ccccc3c(=O)[nH]1)oc1ccccc12 5.31%, O=C(Nc1ccc(Cl)cc1Cl)NC1CCN(S(=O)(=O)c2ccc(F)cc2)CC1 9.28%, Cc1ccc(-c2ccc(/C=N/NC(=O)Cc3nnc(N)s3)o2)cc1Cl 7.23%, COc1ccc(S(=O)(=O)N2CCOCC2)cc1NC(=O)c1cc(C)oc1C 6.98%, CCn1c(=O)n(CC(=O)Nc2ccc(F)cc2)c(=O)c2ccccc21 12.4%, O=C(Cn1sc2ccccc2c1=O)Nc1ccc(Br)cc1 31.7%, O=C(Cn1sc2ccccc2c1=O)Nc1ccc(Cl)cc1 31.2%, O=C(Cn1nc(-c2ccccc2)c2ccccc2c1=O)Nc1ccc(F)cc1 5.93%, O=c1c(-c2ccc(Br)cc2)[n+]([O-])c2ccccc2n1OCc1ccccc1 -0.43%, CSc1ccc(Cn2nnc(C(=O)Nc3ccc(C)c(C)c3)c2N)cc1 8.18%, Cn1c(SCC(=O)Nc2cccc(F)c2)nnc1-c1cc2ccccc2o1 7.89%, Nc1ccc(NC(=O)c2cccs2)cc1 24%, CC1=C(C(=O)NCCc2ccc(C)cc2)C2(CCC(C)CC2)OC1=O (configuration not stated) 7.59%, O=C(NC1=C(Nc2ccc(Cl)cc2)C(=O)c2ccccc2C1=O)c1ccccc1 6.16%, O=C(Nc1ccccc1Cl)c1ccccc1 6.83%, C/C(=N\NC(=O)C(O)c1ccccc1)c1cccnc1 (configuration not stated) 2.12%, Nc1ccc(C(=O)N/N=C/c2sc(N3CCOCC3)nc2-c2ccccc2)cc1 12%, O=C(N/N=C/c1ccc(N2CCOCC2)s1)c1ccccc1Cl 25.1%, O=C(N/N=C/c1ccc(N2CCOCC2)s1)c1ccc(NS(=O)(=O)c2cccs2)cc1 18.4%, COc1ccc(C(=O)N/N=C/c2ccc(N3CCOCC3)o2)cc1OC 14.2%, O=C(NN=Cc1ccc(N2CCOCC2)s1)c1ccc([N+](=O)[O-])cc1 9.59%, COc1ccc(C(=O)N/N=C/c2sc(N3CCOCC3)nc2-c2ccccc2)cc1OC 7.1%, CCCNC(=O)CSC1=N/C(=C/c2ccc(F)cc2)C(=O)N1CC -5.26%, CCC(=O)NC(=S)Nc1ccc(S(=O)(=O)NC(C)C)cc1 -11.4%, O=C(COC(=O)C1CCC1)Nc1cccc(Cl)c1 2.49%, O=C(NC1CCCCC1)C(c1ccncc1)N(C(=O)c1csnn1)c1ccc(F)cc1 (configuration not stated) 0.4%, CC1=CCC2C(=O)N(c3ccccc3OC(=O)c3ccccc3F)C(=O)C2C1 (configuration not stated) 2.92%, C=CCC1CCC/C(=N\NS(=O)(=O)c2ccc(C)cc2)C1 (configuration not stated) -4.06%, Nc1ccn(CCCN2CCN(C(=O)C3CC3)CC2)c(=O)n1 15.1%, COc1cc(C2c3[nH]c4ccccc4c3C[C@H]3C(=O)N(CCO)CC(=O)N23)cc(OC)c1OC (some centres not stated) 8.37%, Cc1c(C(=O)N2CCN(S(=O)(=O)c3ccccc3)CC2)oc2ccccc12 3.82%, O=C(Nc1ccccc1)N1CCc2scc[n+]2-c2ccccc21 16.9%, O=C(NCc1nnc(SCC(=O)N2CCOCC2)o1)c1c(F)cccc1F 7.33%, O=C(NNc1c(Cl)cccc1Cl)c1sccc1Cl 6.69%, COc1ccc(NC(C)=O)c(C)c1 -3.51%, COc1ccc(Nc2cccc3ccccc23)cc1 31.6%, COc1ccc(Nc2cccccc2=O)cc1 7.45%, COc1ccc(C(=O)Nc2ccc3ccccc3c2)cc1 3.97%, O=C(Nc1ccc(S(=O)(=O)Nc2ncccn2)cc1)c1ccccc1 2.75%, CCc1cccc(CC)c1NC(=O)CN1CCN(c2ccccc2)CC1 20.5%, COc1ccccc1NS(=O)(=O)c1ccc(C)c(C(=O)N2CCCC2)c1 -1.95%, COc1ccc(OC)c(CN2CCN(C(=O)c3cc(S(=O)(=O)Nc4ccccc4OC)ccc3C)CC2)c1 -2.48%, COc1cc(C(O)P(=O)(OCCC(C)C)c2ccc(N(C)C)cc2)cc(OC)c1OC (configuration not stated) -1.91%, CN(C)/C=N/c1ncc(C(=O)c2ccc(Cl)cc2)s1 3.44%, CN(C)/C=N/c1ncc(C(=O)c2ccccc2)s1 7.32%
